PubChem BioAssay
Where “and” joins values, the source holds several entries; their conditions need not be identical. Equal values may be shown once. Records with an inconclusive call do not appear. Calls of active or inactive are those of the source. Unless noted, cut-off not given; nearly all actives show AC50 up to about 26 µM.

Experiments:
[1] = ovarian cancer cell viability with rucaparib, profiling panel, oncology-focused library, rucaparib conditional (AID 1508598;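 active means normalized viability below 100% at a tested concentration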); details: patient-derived ovarian cancer cells, CellTiter-Glo viability, 144 h, stronger effect = lower value
[2] = growth inhibition of DIPG glioma cells, dose response, cell-based, SU-DIPG-XVII, MIPE5.0, CellTiter-Glo, qHTS (AID 1347060); details: SU-DIPG-XVII viability, CellTiter-Glo ATP luminescence;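 on AC50: cells exposed to compound for 48 hours before viability readout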
[3] = growth inhibition of DIPG glioma cells, dose response, cell-based, JHH-DIPG-1, MIPE4.0, CellTiter-Glo, qHTS (AID 1347062; cut-off not given, nearly all actives have AC50 up to about 27 µM;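 on AC50: cells exposed to compound for two days before readout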); details: JHH-DIPG-1 viability, CellTiter-Glo ATP luminescence
[4] = growth inhibition of DIPG glioma cells, dose response, cell-based, SU-DIPG-IV, MIPE4.0, CellTiter-Glo, qHTS (AID 1347063; cut-off not given, nearly all actives have AC50 up to about 30 µM;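 further: compound exposure lasted 48 hours before the viability readout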); details: SU-DIPG-IV viability, CellTiter-Glo ATP luminescence
[5] = growth inhibition of DIPG glioma cells, dose response, cell-based, SU-DIPG-XIII, MIPE5.0, CellTiter-Glo, qHTS (AID 1347064; cut-off not given, nearly all actives have AC50 up to about 23 µM;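 on AC50: cells exposed to compound for 48 hours before the viability read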); details: SU-DIPG-XIII viability, CellTiter-Glo ATP luminescence
[6] = viability loss in pontine glioma line – cell-based, SU-DIPG-XXV, MIPE5.0, CellTiter-Glo, qHTS, dose response (AID 1347065); details: CellTiter-Glo ATP luminescence;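 further: cells exposed to compound for 48 hours before ATP readout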
[7] = JHH-DIPG-1 glioma cell viability, MIPE5.0 library, CellTiter-Glo luminescence, qHTS (AID 1347067); details: JHH-DIPG-1 glioma viability, CellTiter-Glo ATP luminescence;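 further: cells exposed to compound for 48 hours before readout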
[8] = SU-DIPG-XXV glioma cell viability, MIPE5.0 library, qHTS (AID 1347068; cut-off not given, nearly all actives have IC50 up to about 30 µM;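 on IC50: cells exposed to compound for 48 hours before viability readout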)
[9] = sensitizers of A549 cells to miR-34 induction, primary screen, imaging, A549 dox-inducible miR-34, nuclei and caspase counts (AID 1347080;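 active means compounds whose cell count with miR-34 switched on is under 0.7 times the count with it off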); details: A549 miR-34 inducible, Hoechst nuclei count, 48 h
[10] = survival rescue of mitochondrial mutant cells in low glucose, primary screen, MELAS cybrids, Rieske KO mouse fibroblasts, CellTiter-Glo (AID 1508586;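 active means mean z-score across replicates of 1.96 or higher in either the MELAS or the Rieske mutant cell line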;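 further: z relative to plate mean and SD of compound and empty wells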)
[11] = SU-DIPG-VI glioma cell viability, MIPE4.0 library, CellTiter-Glo luminescence, qHTS (AID 1347066; cut-off not given, nearly all actives have AC50 up to about 30 µM;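 further: cells exposed to compound for 48 hours before readout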); details: CellTiter-Glo ATP luminescence
[12] = modifiers of HSF1 nuclear foci, imaging, Selleck Cancer Library (AID 1347162; in the data active means plate-normalised HSF1 focus index below about 0.46); details: human cells, at 10 µM; SSMD: measured here: HSF1 foci SSMD mean; cell count: measured here: cell number; plate-normalised HSF1 focus index: stronger effect = lower value
[13] = stronger effect = lower value, cell number ratio, induced over uninduced
[14] = measured here: relative caspase fold change +Dox/-Dox
[15] = measured here: total cells with miR-34 induction, stronger effect = lower value
[16] = measured here: total cells without miR-34 induction
[17] = MELAS cybrid survival, CellTiter-Glo 48 h, stronger effect = higher value
[18] = Rieske KO mouse fibroblast survival, CellTiter-Glo 72 h

For CC[C@@H]1C(=O)N(C)c2cnc(Nc3ccc(C(=O)NC4CCC(N5CCN(CC6CC6)CC5)CC4)cc3OC)nc2N1C(C)C (some centres undefined), the viability ([1]; at 0.0781 µM, OCI-P5x cells, without rucaparib) was 20.5% (active), the viability ([1]; at 0.313 µM, OCI-C5x cells, with rucaparib 10 µM, 100% = cells with rucaparib alone) was 41.4% (active) and the viability ([1]; at 0.313 µM, OCI-C5x cells, without rucaparib) was 36.3% (active). The viability ([1]; at 0.313 µM, OCI-P5x cells, with rucaparib 20 µM, 100% = cells with rucaparib alone) was 70.1% (active), the viability ([1]; at 0.313 µM, OCI-P5x cells, without rucaparib) was 17.3% (active) and the viability ([1]; at 1.25 µM, OCI-C5x cells, with rucaparib 10 µM, 100% = cells with rucaparib alone) was 26.6% (active). The viability ([1]; at 1.25 µM, OCI-C5x cells, without rucaparib) was 25.2% (active), the viability ([1]; at 1.25 µM, OCI-P5x cells, with rucaparib 20 µM, 100% = cells with rucaparib alone) was 9.33% (active) and the viability ([1]; at 1.25 µM, OCI-P5x cells, without rucaparib) was 13.8% (active). For the same compound, the viability ([1]; at 5 µM, OCI-C5x cells, with rucaparib 10 µM, 100% = cells with rucaparib alone) was 4.03% (active), the viability ([1]; at 5 µM, OCI-C5x cells, without rucaparib) was 21.5% (active) and the viability ([1]; at 5 µM, OCI-P5x cells, with rucaparib 20 µM, 100% = cells with rucaparib alone) was 1.64% (active). The viability ([1]; at 5 µM, OCI-P5x cells, without rucaparib) was 12.5% (active).

In the case of CNC(=O)c1nn(C)c2c1C(C)(C)Cc1cnc(Nc3ccc(N4CCN(C)CC4)cc3)nc1-2, the AC50 [2] is reported as 5.9 µM (active), the AC50 [3] is reported as 2.35 µM (active) and the AC50 [4] is reported as 14.8 µM (active). For the same compound, the AC50 [5] was 6.61 µM (active), the AC50 [6] was 2.35 µM (active) and the AC50 [7] was 8.33 µM (active). The IC50 [8] was 9.34 µM (active), the fold change [9, 13] was 1.12 (inactive) and the fold change [9, 14] was 0.794. The cell count [9, 15] was 1220, the cell count [9, 16] was 1090 and the z-score [10, 17] was 4.48 (active). It also gave a z-score [10, 18] of -3.65.

In the case of Cc1[nH]c(/C=C2\C(=O)Nc3ccc(S(=O)(=O)N(C)c4cccc(Cl)c4)cc32)c(C)c1C(=O)N1CCN(C)CC1, the AC50 [2] is reported as 9.34 µM (active), the AC50 [3] is reported as 20.9 µM (active) and the AC50 [4] is reported as 23.5 µM (active). For the same compound, the AC50 [5] was 7.42 µM (active), the AC50 [6] was 7.42 µM (active) and the AC50 [11] was 11.8 µM (active). For the same compound, the AC50 [7] was 8.33 µM (active), the SSMD [12] was 1.63 and the cell count [12] was 7040. The plate-normalised HSF1 focus index [12] was 1.1 (inactive).

With COc1cc2c(Nc3ccc(Cl)c(Cl)c3F)ncnc2cc1OCC1C[C@@H]2CN(C)C[C@@H]2C1 (some centres undefined) the AC50 [2] was 5.25 µM (active), the AC50 [3] was 18.7 µM (active) and the AC50 [4] was 6.62 µM (active). For the same compound, the AC50 [5] was 8.33 µM (active), the AC50 [6] was 7.42 µM (active) and 8.33 µM (active) and the AC50 [7] was 4.68 µM (active) and 2.35 µM (active). For the same compound, the IC50 [8] was 18.6 µM (active) and 16.6 µM (active).

For Cc1cc(OCCCS(C)(=O)=O)cc(C)c1-c1cccc(COc2ccc3c(c2)OC[C@H]3CC(=O)O)c1, the outcome [2] was “inactive”, the outcome [3] was “inactive” and the outcome [4] was “inactive”. The outcome [5] was “inactive”, the outcome [6] was “inactive” and the outcome [7] was “inactive”. For the same compound, the outcome [8] was “inactive”.

For COc1cccc(Nc2c(C(N)=O)cnc3c(C)cc(S(=O)(=O)c4cccc(C(=O)N(C)C)c4)cc23)c1, the outcome [2] was “inactive”, the outcome [3] was “inactive” and the outcome [4] was “inactive”. For the same compound, the outcome [5] was “inactive”, the outcome [11] was “inactive” and the outcome [7] was “inactive”. For the same compound, the outcome [8] was “inactive”, the fold change [9, 13] was 0.95 (inactive) and the fold change [9, 14] was 0.8. For the same compound, the cell count [9, 15] was 9130, the cell count [9, 16] was 9610 and the z-score [10, 17] was -0.192 (inactive). The z-score [10, 18] was -1.7.

For CN1CC[C@@H](c2c(O)cc(O)c3c(=O)cc(-c4ccccc4Cl)oc23)[C@@H](O)C1, the AC50 [2] was 0.468 µM (active), the AC50 [3] was 0.105 µM (active) and the AC50 [4] was 0.0743 µM (active). For the same compound, the AC50 [5] was 0.332 µM (active), the AC50 [6] was 0.468 µM (active) and the AC50 [7] was 0.59 µM (active).

In the case of Cn1c2ccccc2c2c3c(c4c5ccccc5n(CCC#N)c4c21)CNC3=O, the AC50 [2] is reported as 8.33 µM (active), the outcome [3] is reported as “inactive” and the AC50 [4] is reported as 0.148 µM (active). For the same compound, the AC50 [5] was 13.2 µM (active), the AC50 [6] was 7.42 µM (active) and the AC50 [7] was 11.8 µM (active). For the same compound, the fold change [9, 13] was 0.591 (active), the fold change [9, 14] was 1.06 and the cell count [9, 15] was 1520. It also gave a cell count [9, 16] of 2580.
